Laboratory results reported in PubChem BioAssay AID624156 (Broad Institute, 2012).
The whole screen tested about 46,000 compounds, of which about 900 (2%) were called active. Roughly 1% stayed inconclusive and do not appear here. This is one part of a sample in which actives are shown more often than they occur. No stated cut-off is given here; in the data, active means ROS induction above about 79% (passing the limit was not always enough); inconclusive means no clear call, values can overlap the other calls.

Assay: ROS inducers in U2OS cancer cells, primary screen, cell-based, H2DCF-DA fluorescence (AID 624156);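 further: 0% = DMSO vehicle median and 100% = reference compound median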
Details: at 10 µM, stronger effect = higher value

Row | SMILES | ROS induction (% of piperlongumine)
1 | COc1ccc(C#Cc2ccc3c(c2)[C@]2(C(=O)N3)[C@H](c3ccccc3OCCO)N3[C@H](c4ccccc4)[C@H](c4ccccc4)OC(=O)[C@H]3[C@@H]2C(=O)N2CCCCCCC2)cc1 | -14.4% (inactive)
2 | C[C@H](CO)N1C[C@H](C)[C@H](CN(C)C(=O)Nc2ccc(F)cc2)Oc2ncc(-c3cc4ccccc4o3)cc2C1=O | 130% (active)
3 | O=C1CSc2ccccc2N1Cc1ccc(Cl)cc1 | 2.65% (inactive)
4 | CC1CCN(C(=O)CCNS(=O)(=O)c2cccc3nsnc23)CC1 | -19.6% (inactive)
5 | C[C@@H]1CCCCO[C@@H](CN(C)S(=O)(=O)c2cccs2)[C@@H](C)CN([C@H](C)CO)C(=O)c2cc(NC(=O)Nc3ccc4c(c3)OCO4)ccc2O1 | 91.3% (active)
6 | COC(=O)c1c(C)nc(C)c(C(=O)OC)c1-c1csc(S(=O)(=O)/N=C/N(C)C)c1 | -10.2% (inactive)
7 | Cc1ccc(S(=O)(=O)N(C)C[C@@H]2Oc3ccc(NC(=O)Cc4cn(C)c5ccccc45)cc3C(=O)N([C@@H](C)CO)C[C@@H]2C)cc1 | -5.66% (inactive)
8 | CN(C)c1ccc(/C=C(\C#N)S(=O)(=O)c2ccccc2)cc1C#N | -4.92% (inactive)
9 | C[C@@H]1CN([C@H](C)CO)C(=O)c2cc(NS(=O)(=O)c3cccs3)ccc2O[C@H]1CN(C)Cc1ccncc1 | 26% (inactive)
10 | CNC[C@@H]1Oc2c(NC(=O)Nc3ccccc3)cccc2C(=O)N([C@@H](C)CO)C[C@@H]1C | -4.47% (inactive)
11 | C[C@@H]1CCCCO[C@@H](CN(C)C(=O)NC2CCCCC2)[C@@H](C)CN([C@H](C)CO)C(=O)c2cc(NC(=O)CCC(F)(F)F)ccc2O1 | 37.6% (inactive)
12 | COc1cccc(CNC(=O)CCn2nc(-c3ccccc3)ccc2=O)c1 | -6.11% (inactive)
13 | CCOc1ccc2c(=O)c(Oc3ccccc3Br)coc2c1 | 0.931% (inactive)
14 | COc1ccc(C2C(C(=O)N(C)c3ccc(C(C)C)cc3)CC(=O)N2c2ccc(OC)cc2)cc1 (stereo unspecified) | 16.7% (inactive)
15 | Cc1ccc2nc(Nc3ccccc3)cc(C)c2c1 | 178% (active)
16 | O=C(CN(Cc1ccc(Cl)cc1Cl)S(=O)(=O)c1ccccc1)N1CCCC1 | -2.84% (inactive)

Row | SMILES | ROS induction (% of piperlongumine)
17 | C[C@@H]1CN([C@H](C)CO)C(=O)c2cccc(NS(=O)(=O)c3ccc(F)cc3)c2O[C@H]1CN(C)Cc1ccc(Oc2ccccc2)cc1 | 102% (active)
18 | CC(=O)Nc1ccc(NC(=O)COc2ccccc2C(=O)Nc2cccc(Cl)c2Cl)cc1 | -10% (inactive)
19 | O=C(CSc1nc2c(sc3ccccc32)c(=O)n1Cc1ccccc1)NCCC1=CCCCC1 | -2.88% (inactive)
20 | C[C@@H]1CN([C@@H](C)CO)C(=O)Cc2cc(NC(=O)Cc3ccccc3)ccc2O[C@@H]1CN(C)Cc1ccc(Oc2ccccc2)cc1 | 115% (active)
21 | O=C(CCCCC(=O)N/N=C/c1ccc[nH]1)NO | -11.8% (inactive)
22 | CCCC(O)C#Cc1cnc2c(c1)C(=O)N([C@H](C)CO)C[C@H](C)[C@H](CN(C)S(=O)(=O)c1ccc(C#N)cc1)O2 (stereo partly specified) | -0.235% (inactive)
23 | O=C(CCCCCCC(=O)Nc1ccccc1O)N/N=C/c1ccc(C(F)(F)F)cc1 | 7.34% (inactive)
24 | CCN(Cc1ccccc1)S(=O)(=O)c1cc(Cl)ccc1Cl | 29.9% (inactive)
25 | COc1ccc(C)cc1S(=O)(=O)N1CCN(C)CC1 | -20.4% (inactive)
26 | C[C@@H]1CN([C@H](C)CO)C(=O)Cc2cc(NS(=O)(=O)c3cccs3)ccc2O[C@@H]1CN(C)Cc1ccc(C(=O)O)cc1 | 11.6% (inactive)
27 | C=CCN(C(=O)Cc1ccc(OC)cc1)c1nnc(-c2ccc(Cl)cc2)s1 | -4.96% (inactive)
28 | C[C@H](CO)N1C[C@H](C)[C@@H](CN(C)Cc2ccc(C(=O)Nc3ccccc3N)cc2)Oc2c(NC(=O)C3CC3)cccc2C1=O | 101% (active)
29 | Cc1ccc2nc(C)c3c(c2c1)N(c1ccccc1)CC3 | 50.9% (inactive)
30 | CCOC(=O)/C(C#N)=c1/s/c(=C2/C=Cc3ccccc3N2CC)c(=O)n1CC | 23.1% (inactive)
31 | [N-]=[N+]=Nc1ccccc1C[C@@]1(C(=O)NCc2ccccc2)N=C(c2ccc(OCCCO)cc2)O[C@@H]1c1ccccc1 | 30.8% (inactive)
